An excerpt weighted towards active compounds, which were near 2.1% of everything screened.
Abeta yeast res = compounds reversing amyloid beta toxicity in yeast; yeast expressing A-beta42, growth rescue, OD600, 48 h; response scale: 0% DMSO, 100% iron-clioquinol control; Potency, µM (top dose mostly 46.1 µM), actives largely listed as activators; 410,000 compounds, 0.063% hits; AID 1347071; also: nearly all actives have a fitted effect of over 55% in size
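Growth rescue measured by 600 nm absorbance after 48 h yeast culture at 30 C with compound. Values normalized between DMSO and an equimolar ferric chloride plus clioquinol control.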
FUS yeast rescue = FUS proteinopathy suppression in yeast; S. cerevisiae FUS-expressing, growth rescue, OD600, 24 h; Potency, µM (doses to about 76.6 µM), most hits filed as activators; 390,000 compounds, 0.24% hits; AID 1347120; also: nearly all actives have a fitted effect of over 55% in size
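Toxicity suppression screen in FUS-yeast. Cells induced with 2% galactose, starting OD 0.005, treated 24hr at 30C with compounds at multiple final concentrations; growth by OD600.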
aSyn rescue = rescues yeast growth from alpha-synuclein toxicity; Yeast expressing alpha-synuclein, growth rescue, BacTiter-Glo, 24 h; Potency, µM (titrated, usually from 46.1 µM), usual class: activators; 370,000 compounds, 0.14% hits; AID 652106; also: nearly all actives have a fitted effect of over 65% in size
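Screening used galactose-induced yeast with toxic alpha-synuclein levels, exposed to compound for 24 hr at 30 deg C. Cell growth, read with BacTiter-Glo luminescence, gave the measured signal.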
TDP43 rescue = TDP-43 toxicity inhibition in yeast; TDP-43 expressing yeast growth rescue, BacTiter-Glo, 24 h; Potency, µM (top dose mostly 46.1 µM), most hits filed as activators; 410,000 compounds, 1.8% hits; also: nearly all actives have a fitted effect of over 50% in size
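Cell-based yeast growth screen: TDP-43 expression induced in galactose, inoculum OD600=0.02 after raffinose pregrowth to mid-log. Read-out BacTiter-Glo luminescence at 24 hr, 30 deg C; inhibition of toxicity seen as signal increase.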
Large screens that a line does not name were inactive; ! = not active in a repeat. Calls follow the shape of the dose curve; as a rule, active = well fitted curve in the direction sought with a large enough effect; inconclusive = small, poorly fitted or top-dose-only effect, or another doubt; inactive = no such curve, though single readings can be large; an effect the other way counts as inactive or inconclusive.

CC(C)=N/N=C1/NC(=O)C(c2ccc(Cl)cc2)S1 (configuration not stated)	Abeta yeast res inconclusive, TDP43 rescue 20µM (no result: FUS yeast rescue)
COc1cccc(S(=O)(=O)N(C)C[C@H]2Oc3ncc(Br)cc3C(=O)N([C@H](C)CO)C[C@H]2C)c1	none
CC(=O)c1ccc(NC(=O)C2CCCN(c3ncnc4c3nc3n4CCCCC3)C2)cc1 (configuration not stated)	TDP43 rescue inconclusive
COc1ccc(C(=O)NNC(=S)NC(=O)c2ccc(Br)o2)cc1OC	TDP43 rescue 3.55µM
O=C1C2=C(NC(=S)NC2c2ccc(Cl)cc2)NC(c2ccc(Cl)cc2)N1c1ccc(Cl)cc1 (configuration not stated)	FUS yeast rescue 28.2µM, TDP43 rescue inconclusive
Cc1nc2cc(Cl)c(Cl)cc2n1-c1ccccn1	TDP43 rescue 13µM
O=C(COc1ccc(Br)cc1)N(Cc1nnc(-c2ccccc2Cl)o1)C1CC1	FUS yeast rescue inconclusive, aSyn rescue inconclusive, TDP43 rescue 20µM
CC(C)CC1C(=O)N(Cc2cn(CCC3OCCO3)nn2)CCS(=O)(=O)N1Cc1ccc(-c2ccccc2)cc1 (configuration not stated)	FUS yeast rescue inconclusive, TDP43 rescue 22µM
O=C(c1cc([N+](=O)[O-])ccc1Cl)N1CCN(c2ccccn2)CC1	none
NNC(=O)c1cc2ccccc2[nH]1	none (no result: TDP43 rescue)
COc1ccc2nc(NC(=O)CCc3nc(-c4ccccc4F)no3)sc2c1	none (no result: FUS yeast rescue)
CCn1ncc([N+](=O)[O-])c1C(=O)Nc1ccc(C(=O)N2CCCCC2)cc1	none
Cc1ccc(-c2cnc(-c3ccncc3)o2)cc1	TDP43 rescue 15.8µM
CC(=O)Nc1ccc(Nc2ncnc3c2c(-c2ccccc2)cn3-c2ccccc2)cc1	TDP43 rescue inconclusive (no result: aSyn rescue)
CN(C)Cc1c(C(C)(C)O)[nH]c2ccc(C(F)(F)F)cc12	none
Cc1nn2c(-c3ccccc3)nnc2c2ccccc12	aSyn rescue inconclusive, TDP43 rescue 18µM
CC1CN(C(=O)/C=C/c2ccc([N+](=O)[O-])s2)CC(C)O1 (configuration not stated)	none
CN(C(=S)Oc1ccc(C(=O)Nc2ccccc2)cc1)c1ccccc1	TDP43 rescue 13µM (no result: FUS yeast rescue)
Cc1cc(Nc2ccccc2)nc(-c2ccccc2O)n1	none
COc1ccc2nc(N(Cc3cccnc3)C(=O)C3CCCCC3)sc2c1	TDP43 rescue 6.31µM (no result: aSyn rescue)
COc1cc(/C=C2\C(=O)ON=C2c2ccccc2)cc(Br)c1O	TDP43 rescue 11µM
O=C(NNc1ccccc1)c1ccc(Cl)c(Cl)c1	aSyn rescue inconclusive, TDP43 rescue 13µM (no result: FUS yeast rescue)
CCOc1ccc(NC(=O)CN(C)C(=O)c2ccc(C)c(S(=O)(=O)N3CCCCC3)c2)cc1OCC	none
COC(=O)[C@]12C[C@H](CC(=O)N3CCN(C(=O)C4CC4)CC3)C(=O)N(Cc3ccc(Cl)cc3Cl)C1=C[C@H](C(C)C)O[C@@H]2C1CC1	FUS yeast rescue 28µM (no result: Abeta yeast res, aSyn rescue, TDP43 rescue)
Cc1ccsc1C(=O)OCC(=O)c1ccc[nH]1	none (no result: FUS yeast rescue)
CCCCn1nnnc1C(c1ccccc1)N1CCN(c2c(Cl)cncc2Cl)CC1 (configuration not stated)	TDP43 rescue 22µM
O=C(NCc1nc2ccccc2[nH]1)C1=C[C@@H](c2ccc(C(F)(F)F)cc2)C[C@@H](OCc2ccc(CO)cc2)O1	FUS yeast rescue 32µM
COc1ccc(CCN=C(NS(=O)(=O)c2ccccc2)c2ccccc2)cc1OC	none
COc1cc(C=C(C#N)c2ccc([N+](=O)[O-])cc2)ccc1O	TDP43 rescue 3.98µM
CCCCOc1ccc(C(=O)Oc2ccc(C)nc2)cc1	none
Cc1cc(C(=O)CN2C(=O)C(=O)N(CCC3=CCCCC3)C2=O)c(C)n1C	none (no result: FUS yeast rescue)
COc1ccc(CC(=O)NC2CCCc3ccccc32)cc1 (configuration not stated)	TDP43 rescue 17.8µM
C/C(=N\OC(=O)C1CC1)C1CC1c1ccc(F)cc1 (configuration not stated)	TDP43 rescue inconclusive
COc1ccc(C(C(=O)NC2CCCC2)n2c(C3CCN(C(C)=O)CC3)nc3ccccc32)cc1 (configuration not stated)	none
O=C(/C=C/c1cccc([N+](=O)[O-])c1)NCCSCc1cccc(Cl)c1	TDP43 rescue 22µM
COc1ccc(N/C(C)=C/C(=S)Nc2ccccc2)cc1	TDP43 rescue 12.6µM
O=C(Nc1ccc(C(F)(F)F)cc1Cl)c1ccc(Cn2cc(Br)cn2)o1	TDP43 rescue inconclusive
COc1cccc(CN2C(=O)C(C)Oc3ccccc32)c1 (configuration not stated)	none
Cc1cccc(OCC(=O)NCc2ccc3c(c2)CCN3C(=O)c2ccccc2)c1	FUS yeast rescue inconclusive, TDP43 rescue 25µM (no result: aSyn rescue)
Nc1nc(SCC(=O)N2N=C3/C(=C\c4ccco4)CCCC3C2c2ccco2)n[nH]1 (configuration not stated)	FUS yeast rescue 31.6µM
Cc1ccc(C(=O)NNC(=O)CSc2nnc(C3CC3)n2C)cc1	none
Cc1nn2c(-c3ccco3)nnc2c2ccccc12	TDP43 rescue 8.91µM (no result: aSyn rescue)
CCC(CC)C(=O)Nc1cc(-c2cccc(C)c2)nn1-c1ccccc1	TDP43 rescue 12.6µM (no result: aSyn rescue)
O=C(Nc1ccc(Cl)cc1)Nc1ccc(N2CCCC2)c(S(=O)(=O)Nc2ccccc2Cl)c1	none
Cc1nc2c(OCc3ccc(C(F)(F)F)cc3)cccn2c1N(C)C(=O)CCC1CCCC1	FUS yeast rescue 22.4µM
CCc1nc2ccccc2n1CCCCOc1ccccc1C	none (no result: aSyn rescue)
Cc1cc(C)cc(N(CC(=O)Nc2ccc(Br)cc2)S(=O)(=O)c2c(C)[nH]c(=O)[nH]c2=O)c1	none
O=Cc1ccc(OC(=O)c2cccnc2)cc1	none
COc1cc(/C=N/Nc2nc(Nc3ccccc3)nc(N3CCOCC3)n2)ccc1OC(=O)c1ccco1	FUS yeast rescue inconclusive, TDP43 rescue 20µM
COc1ccc([C@@H]2CC=C(C(=O)O)[C@H](c3cccc(Cl)c3)N2S(=O)(=O)c2ccc(Cl)cc2)cc1	none
CCOC(=O)c1c(/N=C/N(C)C)sc(/C=N/Nc2ccccc2)c1-c1ccccc1Cl	none
Cc1cccc(/C(N)=N/OC(=O)N2c3ccccc3Sc3ccccc32)c1	TDP43 rescue inconclusive
